The values that follow come from ChEMBL document CHEMBL4513216, “Probing the Open Global Health Chemical Diversity Library for Multistage-Active Starting Points for Next-Generation Antimalarials” (ACS Infect Dis, 2020).

The whole screen tested about 69,000 compounds, of which about 8,600 (12%) showed an effect of 50% or more. Shown is part of a subset that was picked to be rich in strong results.

This test deals with Plasmodium berghei. The test is described as follows: Screen against P. berghei liver stage (PbLuc), transformed with Luciferase, at 10uM. The following applies: tested at 10 uM. The test is classed as functional, HepG2.
Regarding `CC(C)CC(=O)NCCCc1cc(N)n(-c2ccccc2)n1`, the INHIBITION is 16.6%. As for `CNS(=O)(=O)c1cc(C(=O)NC2COc3ccccc32)cc(C)c1C` (configuration not stated), the INHIBITION was 18.4%.

Consider `CCC(O)(CNCc1ncc[nH]1)c1ccc(Br)cc1` (configuration not stated), for which the INHIBITION stood at 15.5%. The value for `CC(C)(C)c1cnc(CN2CCCS(=O)(=O)CC2)o1` was -7.94%. Take `Cc1nc[nH]c1CN1CCCC12CCN(c1nc3ccccc3s1)CC2`: the INHIBITION is reported as 76.6%. On to `O=C(CCNc1ncccn1)N1CCCN(c2nccs2)CC1`, for which the INHIBITION was 33.7%. Turning to `COCc1noc(CCNc2ncnc3c2CCNCC3)n1`, the INHIBITION turned out to be -58%. Regarding `CC(C)c1nn(C)c(Cl)c1CNCc1ccc2c(c1)OCO2`, the INHIBITION is 27.8%.

`Cc1cccc(NC(C)C(=O)Nc2nccs2)c1` (configuration not stated): the INHIBITION turned out to be 79.8%. The value for `COC(=O)C1CCN(C(=O)Cn2ccc(-c3ccsc3)n2)CC1` was -46.4%; that for `Cn1ccnc1C(=O)NCc1cnc2n1CCN(CC1CC1)CC2` was -24.1%. Regarding `CN(CC(F)(F)F)C(=O)CNC(=O)N1CCCC(N(C)C)C1` (configuration not stated), the INHIBITION is 53.3%. `COc1ccc(OC2CCN(C(=O)CCc3nc(Cl)n[nH]3)CC2)cc1`: the INHIBITION was 28.4%. Turning to `Fc1ccc(Nc2ccc(C3CCN(Cc4ncc[nH]4)CC3)nc2)nc1`, the INHIBITION was 56.9%. As for `COc1ccc(C)cc1C(C(=O)O)N1CCN(Cc2ccccn2)CC1` (configuration not stated), the INHIBITION is recorded as 26.7%.

On to `CSc1ccc(CN2C[C@@H]3CC[C@@](O)(c4ccc(C)cn4)[C@@H]3C2)cc1`, for which the INHIBITION is listed as 75.3%. The value for `CCCS(=O)(=O)NCc1cccnc1OCC` was -1.53%. For the compound `Nc1nc2c(c(NCc3nccs3)n1)CCN(CC1CCCC1)CC2`, the INHIBITION is given as 76.6%. The value for `COCCN(C)C1COC2(CCN(Cc3cccc(F)c3)CC2)C1` (configuration not stated) was 26.4%; that for `COc1ccc(NC(=O)Nc2cnc(N3CCN(C)CC3)nc2)cc1Cl` was 45%; that for `O=C(NCCc1ccncc1)c1cccc(S(=O)(=O)NC2CC2)c1` was -78.5%.

For the compound `O=C(CCCNc1ncccn1)Nc1cc(C(F)(F)F)c[nH]c1=O`, the INHIBITION is reported as 29.15%. The value for `CCOCC1CN(C(=O)Cc2ccccn2)Cc2cn(CC)nc21` (configuration not stated) was 31.4%; that for `CC(C)c1noc(-c2ccnc(-n3cnc(C(=O)O)c3)c2)n1` was -8.35%.

Consider `CC(C)CN(C(=O)Nc1cccnc1)C1CC1`, for which the INHIBITION was -18.5%. `CCN1CC[C@@]2(C(=O)N3CCOCC3)CCN(C(=O)CC(C)C)CC[C@@H]12`: the INHIBITION was determined as 11.2%. On to `Cc1nn(C)c(C)c1CCn1cncc1-c1ccc2c(c1)CC(C)N2C` (configuration not stated), for which the INHIBITION worked out at 22.8%. The value for `Cc1nc(C2CCCN2CC(=O)NCCc2ccc(Cl)cc2)no1` (configuration not stated) was 44.1%.

In the case of `O=C(CCc1ccccc1)NCC1CCN(Cc2cccs2)CC1`, the INHIBITION is on record as 51.9%. Take `CNC(=O)C1CCN(C(=O)c2coc(COc3ccc(OC)cc3)n2)C1` (configuration not stated): the INHIBITION stood at -66.3%. Take `CC(N1CCN(C(=O)NCc2cccc(C#N)c2)CC1)C(F)(F)F` (configuration not stated): the INHIBITION was found to be 56.7%. The value for `COC[C@H]1CCC[C@]12CN(C(=O)NCc1ccccc1)CCO2` was -1.58%.

As for `CO[C@@H]1CC[C@H]2[C@H]1OCCN2S(=O)(=O)C1CC1`, the INHIBITION is listed as -15.2%. The value for `O=C(N1CCOCC1)[C@@]12CCO[C@@H]1CCN(C1CCCC1)C2` was 8.67%; that for `CC(C)O[C@H]1CN(C(=O)CCN2CCCCO2)C[C@@H]1O` was 57.6%.

Take `COCCN1CCN(c2ccc(C)nn2)Cc2cccnc21`: the INHIBITION is -2.03%. The value for `CC(=O)NC(C)C1=CCCN(Cc2ccc(C(=O)O)cc2)C1` (configuration not stated) was 37.2%. For `COCCN1CCc2cc(C(=O)N(C)C)c(NC(C)C)nc2CC1`, the INHIBITION was found to be 18.1%. As for `O=C(CCOCC(F)(F)F)N1CCCC1c1noc(C2CC2)n1` (configuration not stated), the INHIBITION was found to be -21.5%. The value for `OC[C@H]1CCN(Cc2ccc3ccccc3n2)C[C@@H]1O` was 2.25%; that for `O=C1NCCCC12CCN(S(=O)(=O)N1CCOCC1)C2` (configuration not stated) was -3.24%. `c1ccc(Cc2noc(CN3CCc4cncnc4C3)n2)cc1`: the INHIBITION was 19.6%. The value for `O=C(NC[C@H]1OC[C@@H](NC2CCC(F)(F)CC2)[C@@H]1O)c1ccccc1` was 59.3%; that for `CNc1nc2c(c(C(=O)N3CCCC3)n1)CN(Cc1ccco1)CC2` was 17.2%; that for `O=C(c1ccc(C2CCCN2C(=O)c2cscn2)s1)N1CCSCC1` (configuration not stated) was -30.6%. The value for `COC(=O)c1cccn1C1CCN(Cc2cccc(C(N)=O)c2)CC1` was 45.1%. On to `Cc1ccc(-c2csc3c(=O)[nH]c(N4CCCC(C(=O)O)C4)nc23)cc1` (configuration not stated), for which the INHIBITION is reported as 32.8%. As to `c1nc2c(c(NC3COC4(CCCC4)C3)n1)CCNCC2` (configuration not stated), the INHIBITION is given as 37.7%. The value for `CC(=O)c1cccc(NC(=O)CN2CCCCC2C)c1` (configuration not stated) was 14%. On to `Cc1ccc(C(=O)N2CCCC2c2nnc3n2CCCCC3)s1` (configuration not stated), for which the INHIBITION came to 13%. Turning to `Cn1nc2c(cc1=O)CN(Cc1nc(-c3ccco3)no1)CC2`, the INHIBITION was determined as -7.31%. `O=C(CC1CCN(c2cccnn2)CC1)Nc1nncs1`: the INHIBITION is on record as 31.3%. Take `CC(C)N1CCOC(c2cc(CCO)[nH]n2)C1` (configuration not stated): the INHIBITION worked out at 29.21%. The value for `Fc1ccc(CN2CCC(F)(F)C3(CCN(c4cnccn4)C3)C2)cc1` (configuration not stated) was 1.61%; that for `O=C([C@H]1COC[C@H]2CN(CC3CC3)C[C@H]21)N1CCOCC1` was 60%. The value for `O=C([C@@H]1CCS(=O)(=O)[C@@H]2CN(c3ncccn3)C[C@@H]21)N1CCOCC1` was 23.1%; that for `CN1CCC(NC(=O)Nc2ccc(Cl)c(F)c2)C1=O` (configuration not stated) was -6.39%; that for `O=C(NCC1CC1)[C@H]1C[C@H]2CN(C(=O)NCC3CCCCC3)C[C@@H]1O2` was 20.1%.

As to `CCN1CCN(c2ncnc3c2CCN(C(=O)C2CC2)C3)CC1`, the INHIBITION is 61.1%. The value for `Cc1ccc(C(=O)N2CC3(CCNCC3)c3cc(Cl)ccc32)cn1` was 5.04%; that for `Cc1ccc(C(=O)N2CCOC3(CCCC3)C2)c(=O)[nH]1` was 51.7%. Turning to `CN(Cc1cccnc1)C1CC2(CCN(C(=O)c3cnccn3)CC2)C1`, the INHIBITION is reported as 21.7%.

Consider `Clc1cc(CN2CCCN3CCCC3C2)c2ncccc2c1` (configuration not stated), for which the INHIBITION worked out at 55%. The value for `Cc1nc2c(c(NC(C)C)n1)CCN(C(=O)c1ccno1)CC2` was 49.1%.

For the compound `COc1ccc(Cl)cc1C(=O)N(C)Cc1cc(C)on1`, the INHIBITION is listed as -4.16%. The value for `CCn1nnc(NCc2cc(Br)cc(Br)c2OC)n1` was 61.1%. For the compound `CCOCC(=O)N1C[C@H]2CC[C@@H](C1)N(Cc1ccccn1)C2=O`, the INHIBITION is 28.7%.
